Test results from PubChem BioAssay AID488969 (Vanderbilt High Throughput Screening Facility, 2010).
Over roughly 110,000 compounds, “z-score” has its median near -0.1; the highest 2% begin near 2. The full list was thinned out, with the highest values kept by preference. The source made the active and inactive calls.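 Rule for the calls: active = z-score in the third read window above 3 or below -3; inactive = the rest.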

These compounds were tested against Metabotropic glutamate receptor 8 (Rattus norvegicus) (UniProt P70579) (assay: rat mGluR8 modulators via GIRK flux, primary screen, cell-based, thallium flux, HTS (AID 488969)). Details: HEK293 rat mGluR8, GIRK (G protein-gated inwardly rectifying potassium channel) thallium flux, FluoZin2; at 10 µM; stronger effect = higher value; submaximal glutamate (EC20) added with thallium.
Metabotropic glutamate receptor 8 (Rattus norvegicus), sequence (P70579 whole entry, looked up): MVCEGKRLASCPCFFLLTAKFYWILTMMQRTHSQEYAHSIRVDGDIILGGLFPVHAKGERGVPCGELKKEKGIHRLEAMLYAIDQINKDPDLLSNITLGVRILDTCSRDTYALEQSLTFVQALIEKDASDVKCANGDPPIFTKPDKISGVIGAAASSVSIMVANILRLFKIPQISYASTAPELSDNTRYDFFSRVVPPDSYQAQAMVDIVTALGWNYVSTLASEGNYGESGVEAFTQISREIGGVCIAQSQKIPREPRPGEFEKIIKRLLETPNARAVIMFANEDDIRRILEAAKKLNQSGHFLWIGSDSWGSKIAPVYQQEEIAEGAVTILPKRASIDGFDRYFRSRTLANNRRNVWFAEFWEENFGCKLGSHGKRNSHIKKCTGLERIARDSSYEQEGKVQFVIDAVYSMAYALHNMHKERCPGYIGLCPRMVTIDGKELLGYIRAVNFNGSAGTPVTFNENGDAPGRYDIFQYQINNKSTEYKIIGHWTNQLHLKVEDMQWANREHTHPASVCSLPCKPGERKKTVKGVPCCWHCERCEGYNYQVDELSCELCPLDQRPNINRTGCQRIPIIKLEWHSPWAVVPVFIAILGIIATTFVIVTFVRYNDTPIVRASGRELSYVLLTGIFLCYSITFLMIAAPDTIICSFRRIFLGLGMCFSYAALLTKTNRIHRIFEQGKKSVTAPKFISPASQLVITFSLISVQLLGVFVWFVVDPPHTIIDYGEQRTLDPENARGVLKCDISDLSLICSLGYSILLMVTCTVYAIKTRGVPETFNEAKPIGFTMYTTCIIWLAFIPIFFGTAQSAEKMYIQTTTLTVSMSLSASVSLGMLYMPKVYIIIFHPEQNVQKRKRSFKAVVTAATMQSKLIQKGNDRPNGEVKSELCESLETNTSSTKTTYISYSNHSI

SMILES | z-score
Cc1cccc(C(C)(C)C)c1OCCCCN1CCCC1 | 2.48
Cc1ccc(F)c(NC(=O)C2CCCCC2C(=O)O)c1 (centres undefined) | 1.59
COc1ccc(Cl)c(N2CCN(CCCNC(=O)Nc3ccc(C)cc3)CC2)c1 | 2.3
Cc1ccc2c(CC(=O)NCc3ccc4c(c3)OCO4)coc2c1 | 0.281
COc1cccc(/C=c2\s/c(=C/C(=O)c3ccc(C)cc3)[nH]c2=O)c1OC | 1.51
O=C(COC(=O)c1cnccn1)c1ccc2ccccc2c1 | 0.118
COc1ccc(OC)c(C(=O)c2ccc(C(=O)Nc3cccc4ccccc34)cc2)c1 | 0.682
O=C(NC(=S)NNC(=O)c1ccc(Cl)cc1Cl)c1cccnc1 | -0.129
Cc1ccc(-c2nn(CCC#N)cc2C=C(C#N)C#N)cc1 | 0.287
CN1/C(=C\C(=S)NC(=O)c2cccc(Br)c2)C(C)(C)c2ccccc21 | -0.0589
COCCN=c1scc(-c2ccccc2)n1/N=C/c1c[nH]c2ccccc12 | 2.05
Cc1ccc(C(=O)CC(=O)COc2ccc(Cl)cc2C)cc1 | 5.45 (active)
CC(=O)SC(C)CC(=O)NCc1ccccc1 (centres undefined) | -0.123
CCn1c(=O)n(CC)c2cc([N+](=O)[O-])ccc21 | -0.0668
COc1ccc(OCC(=O)NC(=S)N2CCCc3ccccc32)cc1 | 1.72
CCN1C(=O)C2C(C1=O)N1C(c3ccccc3)C3C(=O)N(CC)C(=O)C3N1C2c1ccccc1 (centres undefined) | 0.0538
O=C(C1CCCO1)N1N=C(c2ccc(Br)cc2)CC1c1ccco1 (centres undefined) | -0.195
CC(C)CNC(=S)NNC(=O)c1csc2c1CCCC2 | -0.116
COc1cccc(-c2nnc(-c3ccc(C(F)(F)F)cc3)o2)c1 | -0.245
O=[N+]([O-])c1cc(/C=N/N2CCN(C3c4ccccc4-c4ccccc43)CC2)ccc1Cl | 0.148
COC(=O)C1=C(C)NC(=O)/C1=C\c1cccs1 | -0.512
S=c1[nH]nc(-c2ccco2)n1/N=C/c1ccc(Br)s1 | 4.39 (active)

SMILES | z-score
CCOC(=O)C(NCCCO)c1ccccc1 (centres undefined) | -0.247
COc1ccc(C(=O)N2CCN(C3CCCCC3)CC2)c(OC)c1 | -0.579
Cc1ccc(S(=O)(=O)N2CCN(c3ccc4nnc(-c5ccccc5)n4n3)CC2)cc1 | -0.183
COc1cc(NC2=Nc3cccc4cccc2c34)cc(OC)c1OC | -0.385
COc1ccc(S(=O)(=O)N(CCN2CCOCC2)Cc2cc(OC)ccc2OC)cc1 | -0.389
CC1=CC(C)(C)Nc2ccc(OC(=O)CN3C(=O)C4CCCCC4C3=O)cc21 (centres undefined) | 1.08
CCOC(=O)c1ccc(Nc2ncnc3ccc(C)cc23)cc1 | -0.372
COc1cc(C(=O)OCCN2CCCCC2)ccc1O | 0.0129
COC(=O)c1ccccc1NC(=O)c1ccc(COc2ccc3c(c2)CCC3)cc1 | -0.271
COc1ccc(C(=O)NC(=S)Nc2ccccc2N2CCCCC2)cc1[N+](=O)[O-] | 0.366
COCCCNCCCOc1ccc(C)cc1Br | -0.00352
O=S(=O)(NCC1CCCO1)c1ccc(S(=O)(=O)N2CCc3ccccc3C2)cc1 (centres undefined) | 0.1
COc1cc(C2NC(=O)NC(C)=C2C(=O)NCc2ccccc2)c(Cl)cc1O (centres undefined) | 0.0361
COc1cc2cnc(Cl)nc2cc1OC | -0.182
Cc1ccc(CSc2nnc(-c3ccc(S(=O)(=O)N4CCCC4)cc3)o2)cc1 | 1.62
CCOc1ccc(C2c3c(oc4ccccc4c3=O)C(=O)N2CCCN2CCOCC2)cc1 (centres undefined) | -0.851
Cc1ccc(S(=O)(=O)N2CCN(C(=O)CN3C(=O)NC4(CCOc5ccccc54)C3=O)CC2)cc1 (centres undefined) | 0.106
CCOc1c(Cl)cc(Cl)cc1CNCCNCCO | 0.738
Cc1cccc(N2C(=O)CS/C2=N\NC(=O)c2ccc(Cl)cc2)c1C | 3.96 (active)
Cn1nc(C(=O)NCc2ccccn2)c2ccccc2c1=O | -0.406
O=C1NC(=Nc2ccccc2)S/C1=C\C=C\c1ccco1 | 0.075
CC(NC(=O)c1ccccc1)C(=O)NC1=NCCS1 (centres undefined) | 0.0634

SMILES | z-score
N#Cc1cnn(Cc2ccccc2)c1N | -0.318
Cc1cccc(C(=O)NC(=S)NNC(=O)c2ccc(Cl)cc2)c1 | 6.22 (active)
Nc1nc(CN2CCC(Cc3ccccc3)CC2)nc(Nc2ccccc2)n1 | 2.39
COc1cc(NC(=O)c2ccc(COc3ccccc3Br)o2)cc(OC)c1OC | -0.932
O=C(CSc1nnc(Nc2ccccc2)s1)NN1C(=O)NC2(CCCCC2)C1=O | 2.14
Cc1ccc(-n2c(SCC(N)=O)nnc2-c2ccccn2)cc1 | 2.09
O=C(Nc1ccc(F)cc1)c1ccc(-n2ccnc2)nc1 | -0.238
Cc1ccccc1Cn1ccc(NC(=O)c2nc3ncccn3n2)n1 | -1.29
COCCn1c(C)cc(C2=NNC(=Nc3ccccc3)SC2)c1C | -0.413
Cc1c(NC(=O)CSc2ncn[nH]2)c(=O)n(-c2ccccc2)n1C | 0.565
CC(C)c1ccc(C(=O)N2CCCN(C(=O)c3ccc(C(C)C)cc3)CC2)cc1 | -0.119
C=C(C)C1CC=C(C)/C(=N/NC(=O)COc2cccc(C)c2)C1 (centres undefined) | 8.9 (active)
Cc1cc(C)cc(NC(=O)Cn2cc3c(n2)CCCCC3)c1 | 5.95 (active)
CS(=O)(=O)N(CC(=O)NCc1ccco1)c1cc(C(F)(F)F)ccc1Cl | 0.181
Cc1ccc(-n2c(C)nnc2SCC(=O)N2CCc3ccccc3C2)cc1 | -0.994
COC(=O)c1nnn(CC(=O)Nc2cc(Cl)ccc2C)c1C(=O)OC | -0.484
CC1CC(C)CN(Cc2nc(N)nc(Nc3ccc4ccccc4c3)n2)C1 (centres undefined) | 3.66 (active)
O=C(/C=C/c1ccccn1)c1ccc(Br)cc1O | -0.442
FC(F)(F)c1cnc(NNC(=S)Nc2ccc(Cl)cc2)c(Cl)c1 | 6.35 (active)
O=C(c1cnn2c(C(F)(F)F)cc(-c3ccco3)nc12)N1CCCCCC1 | 2.24
CCCCNC(=S)Nc1ccccc1F | 0.54
OC(COCc1ccc2c(c1)OCO2)CN1CCN(Cc2ccccc2)CC1 (centres undefined) | -0.00855

SMILES | z-score
COc1ccc(CNC(=O)CSc2ccc(Br)cc2)cc1OC | 0.192
Cn1c(=O)c2c(ncn2CC(=O)N/N=C/c2ccco2)n(C)c1=O | 1.59
CCOc1cc(CNCCc2ccc(S(N)(=O)=O)cc2)ccc1OCC(=O)NC1CCCCC1 | 0.417
CC1Oc2ccccc2C=C1/C=N/NC(=O)c1ccccc1 (centres undefined) | 1.9
Cc1ccc(Nc2nc3ccccc3s2)cc1 | 0.0689
CC(C)n1c(O)c(N=Nc2ccccn2)c2ccccc21 | 2.21
Cc1ccc(C(=O)NNC(=S)Nc2cccc3ccccc23)s1 | 1.65
Cc1ccc2[nH]c(=O)c(CN(Cc3cccs3)S(=O)(=O)c3ccc4c(c3)OCCO4)cc2c1 | 0.0485
Cc1cc(NC(=O)CSc2nc3ccccc3c(=O)n2Cc2ccccc2)no1 | 4.05 (active)
CC1(c2ccccc2)CC(C)(C)N2C(=O)/C(=C3\SC(=S)NC3=O)c3cccc1c32 (centres undefined) | 5.26 (active)
COC(=O)c1ccc(NC(=S)NC(=O)c2cc(-c3ccccc3)nc3ccccc23)cc1 | 8.36 (active)
N/C(=N\c1nc2c(c(=O)[nH]1)CCC2)Nc1ccccc1 | 0.214
CCCn1nnc(NC(=O)c2ccc(F)cc2)n1 | -0.08
COc1ccccc1/C=C/C(=O)NC(=S)Nc1ccc(S(=O)(=O)N(C)c2ccccc2)cc1 | 0.119
COC(=O)NNC(=O)c1ccc(Cl)cc1Cl | -0.27
CCn1c2ccccc2c2cc(NC(=O)CC(C)=O)ccc21 | -0.32
CC(C)C(NS(=O)(=O)c1cccc2nsnc12)C(=O)NCc1ccc2c(c1)OCO2 (centres undefined) | -0.269
Cc1cc(=O)oc(C)c1C(=O)OCC(=O)c1ccc2ccccc2c1 | -0.249
CC1CCC(C(=O)NC(C(=O)N2CCc3ccccc3C2)C(C)C)CC1 (centres undefined) | -0.269
O=c1cc(O)c2sc3nc(-c4ccccc4)cc(C(F)(F)F)c3c2[nH]1 | -1.89
CCn1c(-c2ccccc2)c[nH]c1=S | 0.254
CCCOc1ccc(C(=O)N2CCCC2)cc1OC | -0.411

SMILES | z-score
CC(CCc1ccccc1)NC(=O)COC(=O)C1=COCCO1 (centres undefined) | 0.664
CC(C)(C)Nc1nc(N2CCCC2)nc(N2CCCC2)n1 | -0.14
CSc1nc(N2CCCC2)c2c(c1C#N)CC(C)(C)OC2 | -0.933
CCCCNC(=S)Nc1cc([N+](=O)[O-])ccc1C | 0.706
O=C(Nc1nc(=S)ss1)c1ccc(Cl)cc1Cl | 4.46 (active)
O=S1(=O)C[C@@H](O)[C@@H](Nc2ccc(Cl)cc2)C1 | -0.343
Brc1ccc(C2=CC(c3cccs3)n3ncnc3N2)cc1 (centres undefined) | -1.55
C/C=C/COC(=O)c1[nH]c2c(c1C)C(=O)CC(c1ccco1)C2 (centres undefined) | -0.237
CCOc1cc2c(cc1C(C)(C)C)NC(=O)CS2 | -0.538
CCOc1nc(S(=O)(=O)c2ccc(C)cc2)c(Cl)s1 | -0.802
O=C(O)CC(=O)Nc1cc(Cl)ccc1O | 0.845
CN1CCc2nc(SCc3ccc(Cl)cc3)c(C#N)c(-c3cccs3)c2C1 | 0.101
CCn1nnc(-c2ccccc2NC(=O)c2cc(OC)cc(OC)c2)n1 | -0.139
CN(C)c1cccc(NC2=CC(=[N+]3CCOCC3)CC(C)(C)C2)c1 | 0.942
CC(C#N)Sc1ncnc2sc3c(c12)CCC3 (centres undefined) | 0.00954
O=C(NCCCn1ccnc1)C(Cc1ccc([N+](=O)[O-])cc1)N1C(=O)c2ccccc2C1=O (centres undefined) | 2.67
CCOC(=O)c1ccc(NC(=S)NCCC2=CCCCC2)cc1 | -0.19
CCOC(=O)c1c(C)[nH]c(C(=O)COC(=O)CNC(=O)c2ccc(Br)cc2)c1C | -0.279
COc1cccc(N2CCN(Cc3nc(N)nc(Nc4ccccc4OC)n3)CC2)c1 | -0.203
CCN1CCN(C(=O)C(C)N(c2ccc(C)cc2)S(C)(=O)=O)CC1 (centres undefined) | 1.05
O=C1N/C(=C/c2ccc(N3CCCC3)cc2)C(=O)N1c1ccccc1 | -0.886
